D1 mod – allosteric modulators of human D1 dopamine receptor; P21728; HEK293 D1, CRE-luciferase, dopamine EC30 potentiation; actives deviate in either direction; B-score at 10 µM; actives 5.9% (n = 58,000); AID 641;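 active = luminescence count or its row- and column-corrected plate score outside the 99.7% band of the plate's sample wells, on either side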
M1 ag – M1 muscarinic receptor agonism; CHO-M1 cells, Fluo-4 calcium fluorescence, agonist mode; stronger effect = higher value; AID 626; B-score at 10 µM; actives 3% (n = 64,000);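 active = fluorescence rise, raw or as B-score row- and column-corrected plate score, outside the 99.7% band of its plate's samples, either direction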
WNV protease inh – WNV NS2B-NS3 proteinase inhibition. z-score (test concentration not listed). WNV NS2B-NS3 protease, fluorogenic substrate Ex360/Em465; stronger effect = lower value. actives 0.18% (n = 65,000). P06935. AID 577; in the data active = z-score below about -3
Htt clearance – mutant huntingtin protein clearance; actives 0.42% (n = 47,000); inhibition, % at 1.5 µM; HeLa Exon1htt(103Q)mCFP, aggregate imaging; zero = plate's median compound well;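 active = inhibition of aggregate fluorescence above about 70%, also judged a hit by eye on the cell image, limit read from the data, passing the limit was not always enough; inconclusive = no rule stated for this call; inactive = not judged a hit on image review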;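 also: cells exposed to compound for three days before fixation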
M1 antag – M1 muscarinic receptor (rat) antagonism; CHO-M1 cells, Fluo-4 calcium, ACh EC80 antagonist mode; stronger effect = lower value; actives 3.4% (n = 64,000); P08482; B-score at 10 µM; AID 628;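 active = calcium fluorescence response, raw or row-and-column corrected B-score, differing from the plate sample mean either way at a set confidence level, mostly lower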
Target sequence (P08482 whole entry, looked up): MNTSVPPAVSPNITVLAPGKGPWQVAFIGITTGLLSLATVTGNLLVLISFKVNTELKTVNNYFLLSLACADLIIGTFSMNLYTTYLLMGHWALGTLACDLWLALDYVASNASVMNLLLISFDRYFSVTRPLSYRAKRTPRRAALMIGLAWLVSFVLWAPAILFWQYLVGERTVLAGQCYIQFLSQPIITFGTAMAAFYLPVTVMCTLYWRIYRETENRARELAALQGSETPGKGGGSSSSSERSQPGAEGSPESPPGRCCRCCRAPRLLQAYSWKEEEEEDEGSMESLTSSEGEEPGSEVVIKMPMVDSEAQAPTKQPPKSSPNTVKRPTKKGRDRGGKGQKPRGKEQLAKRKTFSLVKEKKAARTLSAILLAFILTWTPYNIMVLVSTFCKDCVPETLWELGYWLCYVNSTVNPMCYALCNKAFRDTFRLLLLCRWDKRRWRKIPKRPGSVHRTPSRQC
M1 agonist conf – confirmation of rat M1 muscarinic receptor agonists. shares compounds with M1 ag. fluorescence change (max-min) at 10 µM. CHO-M1 cells, Fluo-4 calcium fluorescence, agonist mode; actives lie on both sides. actives 19% (n = 1,700);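 active = fluorescence change differs from the solvent-only DMSO control mean at a set confidence level in both duplicate runs; inconclusive = differs from solvent-only control mean in just one of two runs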;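 also: an EC20 dose of acetylcholine follows compound addition during the same imaging run; raw fluorescence intensity difference in instrument units with no normalization to controls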
M4 ag counter – counter-screen for M1 agonists: activity at rat M4 receptor; shares compounds with M1 ag; CHO M4/Gqi5 cells, Fluo-4 calcium fluorescence, agonist mode; actives lie on both sides; fluorescence change (max-min) at 10 µM; actives 9% (n = 1,700);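 active = fluorescence change differing from the plate's solvent-only control wells at 99.7% confidence in both duplicates, whether higher or lower; inconclusive = differs from solvent controls in only one of two duplicates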
Numbers without * were called inactive. This is a sample that favours compounds with a hit; in the whole collection about 8.9% have one here.

Screening CCOC(=O)CSc1nc(N)c(C#N)c(CC(C)C)c1C#N returned D1 mod 0.35, M1 ag 0.0055, WNV protease inh -1.1, Htt clearance -39 and M1 antag -0.0097.
Cc1ccc(CCNC(=O)C2CCCN(c3nc4ccccc4o3)C2)cc1 (stereo not given) was read as D1 mod -0.19, M1 ag 7.5*, WNV protease inh 0.79, Htt clearance 25, M1 antag -0.99, M1 agonist conf -10 and M4 ag counter -27.
Screening CCOP(=O)(c1ccc(N(C)C)cc1)C(O)c1c(Cl)cccc1Cl (stereo not given) returned D1 mod -0.15, M1 ag 8*, WNV protease inh -1.1, M1 antag 0.59, M1 agonist conf inconclusive and M4 ag counter -53.
Screening O=c1c2ccccc2c(/C=N/n2cnnc2)c(O)n1-c1ccccc1F returned D1 mod 0.39, M1 ag 55*, WNV protease inh -0.9, M1 antag -0.12, M1 agonist conf 350* and M4 ag counter 698*.
`O=C(CSc1nc2ccccc2c(=O)n1Cc1ccco1)N1CCCCCC1` gave M1 ag 2*, WNV protease inh -1.1, Htt clearance 43, M1 antag -1.1, M1 agonist conf inconclusive and M4 ag counter -62.
O=C(CCS(=O)(=O)c1ccc(Cl)cc1)N1CCN(S(=O)(=O)c2cccs2)CC1 was read as D1 mod -0.48, M1 ag -0.16, WNV protease inh -0.06, Htt clearance -14 and M1 antag -0.77.
Screening Cc1ccc(OC(=O)Cn2c(C(F)(F)F)nc3ccccc32)cc1 returned Htt clearance 0.
For CCOC(=O)N1CCN(C(=O)C(C)N(c2ccc(Oc3ccccc3)cc2)S(C)(=O)=O)CC1 (stereo not given) the results were D1 mod -0.15, M1 ag 3.6*, WNV protease inh -0.09, M1 antag -1.3, M1 agonist conf -4.8 and M4 ag counter -66.
Screening CCOC(=O)Cc1c(C)nc2cc(-c3ccc(C(C)(C)C)cc3)[nH]n2c1=O returned Htt clearance 18.
CC(C)(C)OC(=O)NCCc1nnc(SCC(=O)c2ccc(Cl)cc2)o1 was read as D1 mod -1.6, M1 ag 0.0027, WNV protease inh 0.3 and M1 antag -0.47.
Screening COc1ccc(C(=O)Nc2ccc(NC(=O)c3cnccn3)cn2)cc1 returned Htt clearance 7.
`COc1cccc(C(=O)Nc2ccc3nc(N4CCOCC4)cc(C)c3c2)c1` gave D1 mod -0.0061, M1 ag 0.16, WNV protease inh 0.14 and M1 antag -1.3.
Screening Cc1ccc(C)c(C2=CSC3=NCCN23)c1 returned D1 mod -0.19, M1 ag -0.77, WNV protease inh 1.7 and M1 antag -0.16.
Cc1cc2ccccc2n1CCNC(=O)c1ccc(S(=O)(=O)N2CCOCC2)cc1 was read as D1 mod 0.71, M1 ag 8.9*, WNV protease inh -0.55, M1 antag 0.18, M1 agonist conf -18 and M4 ag counter -26.
For CCOC(=O)C(NC(=O)Nc1ccccc1)(OCC)C(F)(F)F (stereo not given) the results were D1 mod -0.095, M1 ag 0.51, WNV protease inh 0.62, Htt clearance 11 and M1 antag 0.53.
Screening CCn1cc(C(=O)NCc2ccccn2)c(=O)c2cc(S(=O)(=O)N3CCCCC3)ccc21 returned D1 mod 0.32, M1 ag 11*, WNV protease inh -0.46, Htt clearance 36, M1 antag 1.2, M1 agonist conf 73* and M4 ag counter 17.
For Cc1ccc(-c2noc(CCC(=O)Nc3cccc(C#N)c3)n2)cc1 the results were D1 mod -0.28, M1 ag 3.5*, WNV protease inh -0.83, M1 antag -1.2, M1 agonist conf -9.5 and M4 ag counter -17.
Screening CCOC(=O)CSc1nnc(-c2ccco2)n1-c1ccccc1 returned D1 mod 0.59, M1 ag -0.48, WNV protease inh -0.29, Htt clearance 35 and M1 antag -0.55.
`CN(C)S(=O)(=O)c1cccc(C(=O)OCC(=O)Nc2sccc2C(N)=O)c1` gave D1 mod -0.93, M1 ag 8.8*, WNV protease inh -0.21, Htt clearance -35, M1 antag -3.3*, M1 agonist conf inconclusive and M4 ag counter -69*.
O=C(c1cc2c(ccc3ccccc32)oc1=O)N1CCN(CCO)CC1 was read as D1 mod 0.74, M1 ag -0.47, WNV protease inh 0.53, Htt clearance -30 and M1 antag 0.0019.
For CCCn1c(SCC(=O)N2c3ccccc3Sc3ccccc32)nc2c1c(=O)n(C)c(=O)n2C the results were D1 mod 0.15, M1 ag 0.87, WNV protease inh 0.48, Htt clearance 6 and M1 antag -0.4.
`COc1cc(S(=O)(=O)N2CCOCC2)ccc1NC(=O)c1cc2c(s1)CCC2` gave M1 ag 0.05, WNV protease inh -0.47 and M1 antag 0.19.
For Cc1ccccc1C(=O)N1CCN(c2ccc(NC(=O)c3ccco3)cc2Cl)CC1 the results were D1 mod -1.5, M1 ag 2.9*, WNV protease inh -0.39, Htt clearance 42, M1 antag -0.18, M1 agonist conf inconclusive and M4 ag counter -94.
`O=C(C1CC1(c1ccccc1)c1ccccc1)N1CCOCC1` (stereo not given) gave D1 mod 0.16, M1 ag -2.7*, WNV protease inh -0.14, M1 antag -0.03, M1 agonist conf -16 and M4 ag counter -44.
CN(C(=O)c1cnccn1)c1nnc(-c2cccnc2)s1 was read as D1 mod 0.46, M1 ag -0.034, WNV protease inh 2 and M1 antag 0.92.
COCCOC(=O)C1=C(C)Nc2nc(C)nn2C1c1ccc(F)cc1 (stereo not given) was read as D1 mod -0.55, M1 ag 0.094, WNV protease inh 1, Htt clearance -36 and M1 antag -0.41.
Cc1cc(N2CCN(c3ccccc3)CC2)n2nnnc2n1 was read as D1 mod -0.62, M1 ag -0.96, WNV protease inh -0.43 and M1 antag -0.38.
For Cc1nc2ncnn2c(C)c1CCC(=O)NCCCN1CCN(c2cccc(Cl)c2)CC1 the results were D1 mod -1.1, M1 ag 2.6*, WNV protease inh -0.53, M1 antag -1.1, M1 agonist conf inconclusive and M4 ag counter -36.
`COc1cc(/C=C/C(=O)CC(=O)/C=C/c2ccc(O)c(OC)c2)ccc1O` gave D1 mod 0.32, M1 ag 164*, WNV protease inh -2.2, M1 antag -1.1, M1 agonist conf 367* and M4 ag counter 401*.
`CCOC(=O)c1c(C)oc2c1c(C(c1ccncc1)N1CCOCC1)c(O)c1ccccc12` (stereo not given) gave D1 mod 0.099, M1 ag 3*, WNV protease inh 0.62, M1 antag 0.011, M1 agonist conf inconclusive and M4 ag counter -50.
